Drawing on PubChem BioAssay AID1851 (National Center for Advancing Translational Sciences (NCATS), 2009), this text covers AC50 and activity, negative = inhibition for 63 compounds.

Structures are written as SMILES. In all, about 16,000 compounds went through this assay and about 5,100 (32%) were called active. Not shown: some 25% with an inconclusive outcome. The list shows a part of the results. Unmarked numbers belong to inactive results. Calls come from the whole dose curve; as a rule, active = well fitted curve in the direction sought with a large enough effect; inconclusive = small, poorly fitted or top-dose-only effect, or effect the other way; inactive = no such curve, though single readings can be large or run the other way.
% is set by controls: 0 for no effect and ±100 for the full control effect.

Cytochrome P450 3A4 (Homo sapiens), sequence (P08684 whole entry, looked up): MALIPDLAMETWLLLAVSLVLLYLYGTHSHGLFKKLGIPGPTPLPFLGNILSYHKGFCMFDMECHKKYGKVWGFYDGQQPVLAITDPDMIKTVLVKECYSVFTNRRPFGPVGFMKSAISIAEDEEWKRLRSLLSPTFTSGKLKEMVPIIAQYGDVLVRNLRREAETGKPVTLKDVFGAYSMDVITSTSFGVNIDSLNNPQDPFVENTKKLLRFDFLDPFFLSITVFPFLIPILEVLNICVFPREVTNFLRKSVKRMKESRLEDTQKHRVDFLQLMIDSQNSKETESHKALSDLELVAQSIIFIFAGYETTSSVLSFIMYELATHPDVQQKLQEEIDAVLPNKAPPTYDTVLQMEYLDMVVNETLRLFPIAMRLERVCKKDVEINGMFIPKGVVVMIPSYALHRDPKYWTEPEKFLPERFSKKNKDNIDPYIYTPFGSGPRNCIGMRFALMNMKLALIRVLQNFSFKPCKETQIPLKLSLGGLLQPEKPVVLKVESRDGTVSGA

The experiment has as its target Cytochrome P450 3A4 (Homo sapiens) (UniProt P08684). Put plainly: Cytochrome panel assay with activity outcomes. Particulars: recombinant CYP, pro-luciferin dealkylation, luminescence, p450-cyp3a4; series mostly up to 57.1 µM.
Broadly, the AC50 is the midpoint of the concentration-response curve, whichever way the signal moves. Take `O=C(c1cc(C(F)(F)F)cc(C(F)(F)F)c1)N1CCC2(CC1)CN(Cc1ccccc1)C2`: the AC50 entry was “inactive”.
Same read-out and setting: to `CC[C@H](Cc1c(I)cc(I)c(N)c1I)C(=O)O` belongs “inactive”.
As for `COc1ccc(CN2C(=O)CN(C3CCCCCC3)C(=O)C2c2ccc(OC)c(OC)c2)cc1` (stereo not drawn), the AC50 was 1.58 µM (active).
On to `Cc1ccccc1-c1nccc(NCc2cccnc2)n1`, for which the AC50 was 3.98 µM (active).
The same measure, in the same setting: the same measure for `Cc1cc(C(=O)C(=O)NC(C)C)c(C)n1-c1ccc([N+](=O)[O-])cc1`: “inactive”.
With `Cc1ccc(-c2nnc(-c3ccccc3S(=O)(=O)Cc3ccc(Cl)cc3)o2)cc1`, the AC50 is 3.98 µM (active).
`Cc1ccc(CSc2nc3c(c(SCC(=O)O)n2)CCCC3)cc1`: the AC50 result is “inactive”.
The same measure, in the same setting: the same measure for `CC/C(O)=C(\C#N)c1nnc2n1CCCCC2`: “inactive”.
Still for that read-out and setting: to `Cc1ccc(NC(=S)Nc2nc(CC(=O)Nc3ccccc3)cs2)cc1` belongs 6.31 µM (active).
For `COc1ccc(Oc2ncc3nc(C)c(=O)n(-c4ccccc4)c3n2)cc1`, the AC50 is 5.01 µM (active).
Regarding `Nc1nc(N)c(N=Nc2ccc(C(=O)O)c(O)c2)c(N)n1`, the activity, negative = inhibition was -18% [at 11.4 µM].
For the compound `COc1cc2c3c(c1OC)C1(C=CC(=O)C=C1)CC3N(C(=O)c1ccccc1)CC2` (stereo not drawn), the AC50 entry is “inactive”.
As to `CC(C)N1CCN(c2ccncc2S(=O)(=O)N2CCCCC2)CC1`, the AC50 was 3.16 µM (active).
Same read-out and setting: to `CCOC(=O)C1CCCN(C(=O)c2cc3nc(-c4ccc5c(c4)OCO5)cc(C(F)(F)F)n3n2)C1` (stereo not drawn) belongs 3.98 µM (active); to `COCCn1c(=O)c(-c2ccc(OC)cc2)nc2cnc(OC)nc21`, 15.8 µM (active).
On the same count and under the same terms, to `CC(C)CO[C@H](c1ccc2c(c1)OCO2)[C@H](C)Br` belongs 3.16 µM (active); to `Cc1nn(S(=O)(=O)c2cccs2)c(C)c1Sc1ccc([N+](=O)[O-])cc1`, 2.82 µM (active).
Still for that read-out and setting: the same measure for `O=C(CSc1ccc(Cl)cc1)Nc1ccc(N2CCN(c3ccccc3)CC2)c(F)c1`: “inactive”.
Turning to `O=C(CCNC(=O)Cn1cnc2ccccc2c1=O)NCC1COc2ccccc2O1` (stereo not drawn), the activity, negative = inhibition was 5.27% [at 2.29 µM].
In the case of `O=C(Cc1ccc2c(c1)CCCC2)Nc1ccccc1Br`, the AC50 entry is “inactive”.
On to `CN(C)Cc1c[nH]c2nc[nH]c(=O)c12`, for which the activity, negative = inhibition is -2.68% [at 11.4 µM].
With `COC(=O)c1c(C)nc2ccccc2c1C(=O)O`, the AC50 entry was “inactive”.
Same read-out and setting: the same measure for `COc1cccc(Cn2c(=O)c(CCc3ccccc3)nc3cnc(N4CCN(C)CC4)nc32)c1`: 15.8 µM (active); for `O=C(CSc1n[nH]c(-c2ccccc2O)n1)N1CCCc2ccccc21`: 3.16 µM (active).
Same read-out and setting: the same measure for `C[C@@H](CN1CCC(Cc2ccccc2)CC1)[C@@H](O)c1ccc(O)cc1`: “inactive”; for `CCOc1ccc(N(CCC#N)S(=O)(=O)c2ccc(OC)cc2)cc1`: 11.2 µM (active); for `O=C(c1ccc(COc2ccc(F)cc2)o1)n1cccn1`: “inactive”.
On to `C/C(O)=C\c1nc2ccccc2oc1=O`, for which the AC50 result was “inactive”.
For the compound `CN1CCc2c(c3ccccc3n2C)C1`, the AC50 entry is “inactive”.
Same read-out and setting: the same measure for `CC1CC(OCC(O)CN2CCN(Cc3ccccc3)CC2)CC(C)(C)C1` (stereo not drawn): 8.91 µM (active).
As for `CNc1cc(NS(=O)(=O)c2ccc(N)cc2)nc(NC)n1`, the AC50 was 0.794 µM (active).
The same measure, in the same setting: the same measure for `CCOC(=O)N1CCN(C(=O)c2cccn3c(=O)c4cc(Cl)ccc4nc23)CC1`: “inactive”.
Take `Oc1ccc(OCc2ccccc2)cc1`: the activity, negative = inhibition was -12.5% [at 25.6 µM].
With `Cc1cc(C2CCCCC2)n(O)c(=O)c1`, the activity, negative = inhibition is -26.4% [at 25.6 µM].
As to `O=C1NCCN1Cc1cccc(Cl)c1`, the AC50 result was “inactive”.
Still for that read-out and setting: the same measure for `CCOC(=O)c1ccc(NC(=O)CC2NCCNC2=O)cc1` (stereo not drawn): “inactive”; for `COc1ccccc1CNc1ncnc2ccc(-c3ccc(N(C)C)cc3)cc12`: 2 µM (active).
On to `O=S(=O)(c1ccccc1)N1CCC[C@@]2(CCN(c3ccncc3)C2)C1`, for which the AC50 is 3.98 µM (active).
As to `N=C(N)SCc1cccc(-c2nc3ccccc3c(=O)o2)c1`, the activity, negative = inhibition was -20.1% [at 11.4 µM].
`Nc1nc(N)c2[nH]cnc2n1` (tested in a mixture with another compound): the activity, negative = inhibition is -3.42% [at 11.4 µM].
For `COC(=O)c1[nH]c2ccc(Br)cc2c1NC(=O)CN1CCCc2ccccc21`, the activity, negative = inhibition is -23.9% [at 2.29 µM].
`CCOc1ccccc1Nc1ccc(N)cc1S(=O)(=O)O`: the activity, negative = inhibition was -9.59% [at 11.4 µM].
The same measure, in the same setting: the same measure for `CCOc1c2ccc(C(=O)NCc3ccc4c(c3)OCO4)cc2nn1CC`: 14.3% [at 2.29 µM].
`Cc1ccc(NC(=O)c2ccc(CSc3nnc(-c4ccncc4)n3C)cc2)cc1`: the AC50 entry is “inactive”.
`CC(=O)NCCNc1cc(-c2ccccc2C(F)(F)F)ncn1`: the AC50 result was “inactive”.
On the same count and under the same terms, the same measure for `CSc1nsc(SC)c1NC(=O)OCc1ccccc1`: 22.4 µM (active); for `O=C(NCC(c1cccnc1)N1CCOCC1)Nc1ccccc1` (stereo not drawn): 14.1 µM (active); for `COc1ccc2sc3ccccc3c(=O)c2c1OC`: 17.8 µM (active).
The same measure, in the same setting: the same measure for `O=C(O)CN=C1NC2(CCCC2)Cc2ccccc21`: “inactive”.
With `Fc1cccc(CSc2ncnc3c2ncn3[C@H]2CCCS2)c1`, the activity, negative = inhibition is -11.8% [at 11.4 µM].
Regarding `O=C(c1cnccn1)N1CCC2(CCN(Cc3nccs3)CC2)CC1`, the AC50 entry is “inactive”.
Still for that read-out and setting: to `CN(C)c1ccc(-c2cc(N(C)Cc3ccco3)ncn2)cc1` belongs 12.6 µM (active); to `CN(C)c1ncnc2ccc(-c3cccnc3)cc12`, 1 µM (active).
On the same count and under the same terms, to `O=C(NCCCN1CCN(C2CCCCC2)CC1)Nc1ccccc1C(F)(F)F` belongs “inactive”; to `CC(O)CN(CCC(N)=O)CCC(N)=O` (stereo not drawn), “inactive”; to `O=C(c1cnccn1)N1CCC2(CCCN(c3cccc(-c4ccccc4)c3)C2)CC1`, 2 µM (active).
Still for that read-out and setting: to `O=C(Cc1ccccc1)NC(NCCc1ccccc1)C(Cl)(Cl)Cl` (stereo not drawn) belongs 14.1 µM (active).
With `COc1ccc(/C=N/NC(=O)c2cc(-c3ccc(C)cc3C)nc3ccccc23)cc1COC(C)=O`, the activity, negative = inhibition was 14.1% [at 0.457 µM].
As for `Cc1ccc(-c2ccc(=O)n(CC(=O)NCCN(C)C)n2)cc1`, the AC50 result is “inactive”.
The same measure, in the same setting: the same measure for `COC(=O)C/C=C\[C@@H](C)[C@@H](/C=N\OC[C@@H](O)[C@H]1O[C@H]2OC(C)(C)O[C@H]2[C@@H]1O)NS(=O)(=O)c1ccc(C)cc1`: 3.98 µM (active).
`COc1cccc(Cn2c(=O)c(-c3ccccc3)nc3cnc(OC)nc32)c1`: the concentration at half-maximal activity (AC50) was 7.94 µM (active).
`CN(C)Cc1ccccc1-c1cc(NCc2ccccc2)ncn1`: the AC50 result is “inactive”.
Take `C[C@@]1(C(NC(=O)Cc2ccc(C(F)(F)F)cc2)c2ccc(-c3ccccc3)cc2)C[C@H]1C1CCCCC1` (stereo partly drawn): the AC50 entry was “inactive”.
